Data taken from PubChem BioAssay AID504806 (National Center for Advancing Translational Sciences (NCATS), 2011).
The source made the active and inactive calls. The call rests on the fitted dose curve; in most records, active means well fitted activation curve with a large enough effect; inactive means flat fitted curve, though single readings scatter.

Assay: Followup screen of LOPAC molecules that induce DNA re-replication in SW480 adenocarcinoma cells
Details: Hoechst nuclear DNA content imaging, 48 h; series mostly up to 46.1 µM
Source text: NIH Molecular Libraries Probe Production Network [MLPCN] NIH Chemical Genomics Center [NCGC] MLPCN Grant: Fast Track K99 CA136555 Assay Provider: Melvin DePamphilis, NICHD, NIH Assay Overview Eukaryotic cells normally restrict genome duplication to once per cell division. When this process is aberrant, DNA re-replication occurs when cells reinitiate DNA replication before the first round of replication is complete. DNA re-replication induces the DNA damage response, arrests cell proliferation, and triggers apoptosis. The cell cycle components cyclin A, Cdt-1, Cdc6 and geminin are critical regulators of this process and their misregulation results in DNA re-replication in normal and cancer cells. To identify compounds that induce re-replication in normal cells, an image-based assay was used to measure DNA content of nuclei, as detected by the fluorescent DNA binding dye, Hoechst. Cell nuclei were imaged by a fluorescence scanning plate imager and compounds that induce DNA re-replication were identified by the increase of nuclei with elevated fluorescence intensity.
Assay Protocol Summary For screening, 250 cells in 5 uL/well were dispensed into black clear 1536-well plates (Aurora) using a solenoid-based dispenser. Following transfer of 23 nL compound or DMSO vehicle by a pin tool, the plates were incubated 48 hr at 37 C and 5% CO2. After addition of 1 uL/well Hoescht stain, the plates were incubated 40 min at 37 C, 5% CO2 and total intensity of fluorescent objects (nuclei) were enumerated by an Acumen Explorer Ex3 (TTP LabTech) fluorescence scanning plate imager (405 nm excitation, 500-530 nm emission). Keywords: NIH Roadmap, MLPCN, MLI, MLSMR, qHTS, NCGC, DNA replication, cancer
For `CCN(CC)C(=S)SSC(=S)N(CC)CC`, the Potency was 30 nM (active). With `CC(=O)[O-].CCN(CC)C(=S)SSC(=S)N(CC)CC.[Cu+]` the Potency was 37.8 nM (active). With `CCCCCCN(CCCCCC)C(=O)Cc1c(-c2ccc(F)cc2)[nH]c2ccccc12` the Potency was 26800 nM (active). In the case of `CC(=O)[O-].CS(C)=O.[Cu+]`, the Potency is reported as “inactive”. For `CS(C)=O.[Cl-].[Cl-].[Cu+2]`, the Potency was “inactive”. In the case of `CCN(CC)C(=S)SSC(=S)N(CC)CC.[Cl-].[Cl-].[Cu+2]`, the Potency is reported as 37.8 nM (active).
